Among the data in PubChem BioAssay (NCI) are growth values, retold here.

The panel holds about 83,000 compounds, 20% with a hit somewhere; the sample as a whole holds those more often.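 Growth was measured after 48 h exposure to one concentration of compound in 96-well plates. Values under 10 count as active.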 A number with no mark means an inactive call. Calls of active or inactive are those of the source.

What all share (experiment): NCI-60 one-dose screen, 48 h (100 = growth as untreated, 0 = no growth, -100 = all killed)
The subject of assay [1] is DU-145 prostate.
Assay [2] deals with K-562 leukemia. As to conditions: 10 µM unless noted.
For assay [3], the system named is MALME-3M melanoma.
The subject of assay [4] is MDA-MB-231 breast.
Assay [5] deals with RXF 393 renal.
Assay [6] has as its system SF-268 CNS.
Assay [7] relates to SF-295 CNS.
Assay [8] concerns SF-539 CNS.
Assay [9] relates to UACC-257 melanoma.
The test system of assay [10] is M14 melanoma.
Assay [11] relates to HCT-15 colon.
Assay [12] has as its system HT29 colon.
Assay [13] deals with SNB-75 CNS.
The subject of assay [14] is SNB-19 CNS.
For assay [15], the system named is U251 CNS.
Assay [16] relates to PC-3 prostate.
Assay [17] deals with SK-MEL-5 melanoma.
The subject of assay [18] is UACC-62 melanoma.
In assay [19] the test system is LOX IMVI melanoma.
In assay [20] the test system is SK-MEL-28 melanoma.

As to `COc1ccc(NC(=O)Cn2c(/C=C/c3ccc([N+](=O)[O-])cc3)nc3ccccc3c2=O)cc1`, the growth in assay [1] (10 µM unless noted) is 88.8%; in assay [2], 120%; in assay [3] (10 µM unless noted) it was 72.4%; in [4] (10 µM unless noted) it was -18.4% (active); in assay [5] (10 µM unless noted), -57.8% (active); in [6] (10 µM unless noted), 64.9%. The growth in assay [7] (10 µM unless noted) was 56.3%; in assay [8] (10 µM unless noted), 30.3%; in assay [9] (10 µM unless noted) it was 86.3%; in assay [10] (10 µM unless noted), 69.5%; in [11] (10 µM unless noted), 73.7%; in assay [12] (10 µM unless noted) it was 85.5%. Further, the growth in assay [13] (10 µM unless noted) is -32.7% (active); in assay [14] (10 µM unless noted) it was 32.2%; in [15] (10 µM unless noted) it was 32.2%; in [16] (10 µM unless noted), 89.7%; in assay [17] (10 µM unless noted) it was 52.6%; in assay [18] (10 µM unless noted) it was 73.2%. The growth in [19] (10 µM unless noted) was 61.5%; in [20] (10 µM unless noted), 80.8%.
For `O=C(Cn1c(-c2ccccc2)nc2ccccc21)N=Nc1c(O)[nH]c2ccc(Br)cc12`, the growth was 3.6% (active) in assay [1] (10 µM unless noted); 6% (active) in assay [2]; -20.5% (active) in assay [3] (10 µM unless noted); -56.8% (active) in assay [4] (10 µM unless noted); -80% (active) in assay [5] (10 µM unless noted); -0.321% (active) in assay [6] (10 µM unless noted). The growth was -80.4% (active) in assay [7] (10 µM unless noted); -80.9% (active) in [8] (10 µM unless noted); 9.11% (active) in assay [9] (10 µM unless noted); 5.92% (active) in assay [10] (10 µM unless noted); 1.07% (active) in assay [11] (10 µM unless noted); -33.1% (active) in assay [12] (10 µM unless noted). Also, the growth was -62.4% (active) in [13] (10 µM unless noted); -35.5% (active) in [14] (10 µM unless noted); -12.6% (active) in assay [15] (10 µM unless noted); 9.01% (active) in assay [16] (10 µM unless noted); -50.2% (active) in assay [17] (10 µM unless noted); -39.7% (active) in [18] (10 µM unless noted). The growth in assay [19] (10 µM unless noted) was -24.7% (active); in [20] (10 µM unless noted) it was -65.4% (active).
As to `NS(=O)(=O)c1cccc(Nc2nc(SCC(=O)c3ccc(F)cc3)nc3ccccc23)c1`, the growth in assay [1] (10 µM unless noted) is 9.74% (active); in assay [2], 8.34% (active); in [3] (10 µM unless noted) it was 10.6%; in [4] (10 µM unless noted) it was 7.12% (active); in assay [5] (10 µM unless noted) it was 38.9%; in assay [6] (10 µM unless noted), 8.21% (active). The growth is -5.65% (active) in assay [7] (10 µM unless noted); 8.17% (active) in [8] (10 µM unless noted); 14.4% in assay [9] (10 µM unless noted); 23.3% in assay [10] (10 µM unless noted); 8.07% (active) in assay [11] (10 µM unless noted); 18.3% in assay [12] (10 µM unless noted). The growth in assay [13] (10 µM unless noted) was 28.3%; in [14] (10 µM unless noted), 11.9%; in [15] (10 µM unless noted), -12% (active); in assay [16] (10 µM unless noted), 16.6%; in [17] (10 µM unless noted), -29.1% (active); in [18] (10 µM unless noted) it was -49.8% (active). In addition, the growth was -44.6% (active) in [19] (10 µM unless noted) and 26.8% in [20] (10 µM unless noted).
On to `CC/C(=C(/c1ccc(O)cc1)c1ccc(OCCN(C)C(=O)COCCOCCNC(=O)c2ccc3c(c2)CN([C@@H]2CCC(=O)NC2=O)C3=O)cc1)c1ccccc1`, for which the growth in assay [1] (1 µM) is 107%; in assay [1] (10 µM), 109%; in assay [3] (1 µM), 64.1%; in [3] (10 µM), 31.4%; in [4] (1 µM) it was 25.5%; in assay [4] (10 µM), 8.81% (active). The growth in assay [5] (1 µM) is 98.3%; in [5] (10 µM), 99%; in assay [6] (1 µM) it was 88.3%; in assay [6] (10 µM), 83.7%; in assay [7] (1 µM) it was 102%; in [7] (10 µM), 94.8%. Also, the growth was 92.1% in [8] (1 µM); 91.1% in [8] (10 µM); 96.2% in [9] (1 µM); 95.5% in assay [9] (10 µM); 89.9% in assay [10] (1 µM); 92% in [10] (10 µM). The growth was 105% in [11] (1 µM); 106% in assay [11] (10 µM); 96.6% in assay [12] (1 µM); 86% in assay [12] (10 µM); 54.5% in assay [13] (1 µM); 34.7% in assay [13] (10 µM). For the same compound, the growth in assay [14] (1 µM) was 85.5%; in assay [14] (10 µM), 75.5%; in [15] (1 µM), 98.3%; in assay [15] (10 µM), 90.8%; in assay [16] (1 µM) it was 49.6%; in assay [16] (10 µM), 39.3%. Besides, the growth was 95.2% in [17] (1 µM); 84.1% in assay [17] (10 µM); 93.1% in assay [18] (1 µM); 91.6% in assay [18] (10 µM); 98% in assay [19] (1 µM); 97.2% in [19] (10 µM). Further, the growth in assay [20] (1 µM) was 101%; in assay [20] (10 µM), 97.5%.
On to `COc1cc(CNC(=O)C[C@H](C)CCC=C(C)C)ccc1OCc1cn(-c2ccc(Br)cc2)nn1`, for which the growth in assay [1] (10 µM unless noted) was 92.7%; in assay [2], 66.3%; in assay [3] (10 µM unless noted), 85.4%; in assay [4] (10 µM unless noted), 80.6%; in [5] (10 µM unless noted) it was 61.8%; in assay [6] (10 µM unless noted) it was 71.7%. The growth is 63.2% in assay [7] (10 µM unless noted); 51.2% in assay [8] (10 µM unless noted); 86.3% in [9] (10 µM unless noted); 97.2% in assay [10] (10 µM unless noted); 82.4% in assay [11] (10 µM unless noted); 94.4% in assay [12] (10 µM unless noted). Also, the growth in [13] (10 µM unless noted) was 47.3%; in [14] (10 µM unless noted), 57.7%; in assay [15] (10 µM unless noted), 63.4%; in [16] (10 µM unless noted) it was 81.4%; in assay [17] (10 µM unless noted), 55.7%; in assay [18] (10 µM unless noted) it was 65.1%. Besides, the growth is 74% in assay [19] (10 µM unless noted) and 96.5% in assay [20] (10 µM unless noted).
In the case of `Cc1ccc(C(=O)Nc2cc(-n3ccnc3C)cc(C(F)(F)F)c2)cc1C#Cc1cnc2cccnn12`, the growth is 18.6% in assay [1] (10 µM unless noted); -3.69% (active) in assay [2]; -35.6% (active) in assay [3] (10 µM unless noted); -37.5% (active) in [4] (10 µM unless noted); -54.6% (active) in assay [5] (10 µM unless noted); 25.7% in [6] (10 µM unless noted). Besides, the growth was -60.9% (active) in assay [7] (10 µM unless noted); -81.8% (active) in [8] (10 µM unless noted); 3.43% (active) in [9] (10 µM unless noted); -20% (active) in assay [10] (10 µM unless noted); 5.01% (active) in assay [11] (10 µM unless noted); -16.8% (active) in [12] (10 µM unless noted). The growth in [13] (10 µM unless noted) is -28.1% (active); in assay [14] (10 µM unless noted) it was 30.3%; in assay [15] (10 µM unless noted), 22.1%; in [16] (10 µM unless noted) it was 8.32% (active); in [17] (10 µM unless noted), -67.6% (active); in assay [18] (10 µM unless noted), -40% (active). For the same compound, the growth was -80.2% (active) in assay [19] (10 µM unless noted) and -32.4% (active) in assay [20] (10 µM unless noted).
For `CN(C)c1nc(NCCNS(=O)(=O)c2ccc(C3=Nc4c(N)nc(N)nc4NC(c4ccc(C(F)(F)F)cc4)C3)cc2)nc(N2CCOCC2)n1` (stereo not drawn), the growth in assay [1] (10 µM unless noted) is 61.8%; in [2] it was 9.12% (active); in assay [3] (10 µM unless noted), 60.3%; in [4] (10 µM unless noted), 38.5%; in [5] (10 µM unless noted), 16.6%; in assay [6] (10 µM unless noted), 38.6%. Also, the growth in [7] (10 µM unless noted) is 45.5%; in [8] (10 µM unless noted) it was 34.3%; in [9] (10 µM unless noted), 52.9%; in [10] (10 µM unless noted), 28%; in assay [11] (10 µM unless noted), 53.6%; in assay [12] (10 µM unless noted), 9.6% (active). For the same compound, the growth in assay [13] (10 µM unless noted) is 46%; in assay [14] (10 µM unless noted) it was 49%; in assay [15] (10 µM unless noted), 26.6%; in assay [16] (10 µM unless noted) it was 24.2%; in assay [17] (10 µM unless noted), 25.5%; in assay [18] (10 µM unless noted) it was 51.5%. For the same compound, the growth in [19] (10 µM unless noted) is 0.0978% (active); in assay [20] (10 µM unless noted) it was 57.4%.
